In PubChem BioAssay:
For some assays here: Potency and affinity values are given separately. Active and inactive are the calls of the source. Unless noted, no rule for the calls is given here.

Experiments:
[1] = antimalarial activity against Dd2 strain (AID 2302;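 active = growth inhibition above 50% at the single 2 µM test dose, taken to imply half-maximal potency below 2 µM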;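 also: 0% = DMSO untreated growth and 100% = chloroquine plus artemisinin killed control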); details: P. falciparum Dd2 in RBCs, LDH growth readout, 72 h; at 2 µM; hits give high values
[2] = human hepatoma cell viability loss – ATP luminescence, cytotoxicity control for P. falciparum antimalarial project, primary screen (AID 2303;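 active = inhibition above 50%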;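 also: 0% = DMSO wells and 100% = digitonin-killed cells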); details: HepG2 viability, 24-48 h, at 10 µM, hits give high values
[3] = molecular target: L-lactate dehydrogenase (Plasmodium falciparum (isolate CDC / Honduras)) (UniProt Q27743); assay: PfLDH activity inhibition – cell lysate, 3D7 strain, counter-screen for P. falciparum growth inhibition project (AID 2304);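 also: 0% = vehicle and 100% = reference inhibitor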; details: P. falciparum 3D7 crude extract, LDH APAD/NBT absorbance; at 2 µM; hits give high values
[4] = inhibition of 3D7 malaria parasite growth – strain 3D7 (AID 2306);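 also: 0% = DMSO wells and 100% = chloroquine plus artemisinin control wells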; details: P. falciparum 3D7 erythrocytic growth, LDH absorbance, 72 h; at 2 µM; hits give high values
[5] = molecular target: Calcium-dependent protein kinase 1 (Plasmodium falciparum (isolate 3D7)) (UniProt P62344); assay: PfCDPK1 kinase inhibitors, biochemical, TCAMS library (AID 1159585; cut-off not given, nearly all actives have IC50 up to about 0.98 µM;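 also: inhibitors leave more ATP so luminescence rises with inhibition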); details: recombinant PfCDPK1, Kinase-Glo ATP depletion luminescence
[6] = molecular target: Plasmodium falciparum protein kinase 6 (PK6, PF3D7_1337100) (UniProt Q8IDW1); assay: PfPK6 kinase inhibitors, biochemical, TCAMS library (AID 1159586); details: recombinant PfPK6, Kinase-Glo ATP depletion luminescence
[7] = molecular target: Protein kinase 7 (PK7), Plasmodium falciparum 3D7 (PF3D7_0213400) (UniProt Q7YTF7); assay: inhibition of Plasmodium PK7 catalytic activity – biochemical, TCAMS antimalarial set, Kinase-Glo luminescence (AID 1159587); details: recombinant PfPK7, Kinase-Glo ATP depletion luminescence
[8] = molecular target: Calcium-dependent protein kinase 4 (Plasmodium falciparum (isolate 3D7)) (UniProt Q8IBS5); assay: PfCDPK4 kinase inhibitors, biochemical, TCAMS library (AID 1159588; cut-off not given, nearly all actives have IC50 up to about 0.91 µM); details: recombinant PfCDPK4, Kinase-Glo ATP depletion luminescence
Sequence of Calcium-dependent protein kinase 4 (Plasmodium falciparum (isolate 3D7)) (Q8IBS5 whole entry, looked up): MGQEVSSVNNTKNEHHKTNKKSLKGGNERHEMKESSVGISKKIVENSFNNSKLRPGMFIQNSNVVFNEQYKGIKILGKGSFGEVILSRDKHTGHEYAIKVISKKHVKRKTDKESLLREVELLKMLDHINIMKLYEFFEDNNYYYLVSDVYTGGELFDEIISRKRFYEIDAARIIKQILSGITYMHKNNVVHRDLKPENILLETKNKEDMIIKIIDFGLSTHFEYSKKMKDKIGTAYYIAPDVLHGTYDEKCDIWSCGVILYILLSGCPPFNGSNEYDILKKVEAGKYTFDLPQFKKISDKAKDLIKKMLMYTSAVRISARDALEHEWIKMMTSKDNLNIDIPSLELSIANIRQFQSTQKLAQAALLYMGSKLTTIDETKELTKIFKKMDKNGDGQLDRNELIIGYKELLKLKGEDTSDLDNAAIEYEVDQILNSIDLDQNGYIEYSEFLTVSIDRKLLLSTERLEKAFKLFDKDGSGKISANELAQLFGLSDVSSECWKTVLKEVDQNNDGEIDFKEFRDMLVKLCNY

Sequence of Calcium-dependent protein kinase 1 (Plasmodium falciparum (isolate 3D7)) (P62344 whole entry, looked up): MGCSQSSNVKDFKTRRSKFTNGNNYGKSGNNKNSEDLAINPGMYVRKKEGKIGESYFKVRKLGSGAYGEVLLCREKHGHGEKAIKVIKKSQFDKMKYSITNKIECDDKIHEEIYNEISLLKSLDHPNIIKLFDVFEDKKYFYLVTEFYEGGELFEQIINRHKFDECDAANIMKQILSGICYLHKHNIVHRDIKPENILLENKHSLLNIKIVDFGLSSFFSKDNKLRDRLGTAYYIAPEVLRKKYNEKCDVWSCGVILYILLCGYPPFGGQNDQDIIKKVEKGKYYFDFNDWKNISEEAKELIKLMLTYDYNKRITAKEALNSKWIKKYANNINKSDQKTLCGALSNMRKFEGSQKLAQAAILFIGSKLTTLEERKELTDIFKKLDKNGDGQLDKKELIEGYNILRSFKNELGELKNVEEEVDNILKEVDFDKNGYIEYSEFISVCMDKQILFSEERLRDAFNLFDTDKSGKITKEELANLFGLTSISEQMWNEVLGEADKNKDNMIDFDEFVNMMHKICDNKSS
Sequence of Plasmodium falciparum protein kinase 6 (PK6, PF3D7_1337100) (Q8IDW1 1-305): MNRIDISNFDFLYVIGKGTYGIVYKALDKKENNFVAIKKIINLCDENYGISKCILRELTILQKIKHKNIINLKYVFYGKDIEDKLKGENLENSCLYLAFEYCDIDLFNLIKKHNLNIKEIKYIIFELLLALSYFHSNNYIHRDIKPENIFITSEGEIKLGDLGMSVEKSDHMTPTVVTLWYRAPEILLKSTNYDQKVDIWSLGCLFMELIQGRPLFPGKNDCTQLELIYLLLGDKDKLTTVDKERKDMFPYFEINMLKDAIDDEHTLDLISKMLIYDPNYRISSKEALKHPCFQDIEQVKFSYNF
Sequence of Protein kinase 7 (PK7), Plasmodium falciparum 3D7 (PF3D7_0213400) (Q7YTF7 1-343): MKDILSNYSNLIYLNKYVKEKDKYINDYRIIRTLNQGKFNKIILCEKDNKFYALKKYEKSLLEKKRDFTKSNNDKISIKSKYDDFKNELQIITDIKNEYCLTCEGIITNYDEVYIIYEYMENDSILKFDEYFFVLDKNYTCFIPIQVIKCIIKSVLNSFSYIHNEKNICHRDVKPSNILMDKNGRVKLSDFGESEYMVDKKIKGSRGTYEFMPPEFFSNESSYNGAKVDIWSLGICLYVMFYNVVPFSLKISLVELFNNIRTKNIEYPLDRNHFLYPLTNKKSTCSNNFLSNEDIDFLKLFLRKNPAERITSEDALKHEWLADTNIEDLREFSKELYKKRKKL
Sequence of L-lactate dehydrogenase (Plasmodium falciparum (isolate CDC / Honduras)) (Q27743 whole entry, looked up): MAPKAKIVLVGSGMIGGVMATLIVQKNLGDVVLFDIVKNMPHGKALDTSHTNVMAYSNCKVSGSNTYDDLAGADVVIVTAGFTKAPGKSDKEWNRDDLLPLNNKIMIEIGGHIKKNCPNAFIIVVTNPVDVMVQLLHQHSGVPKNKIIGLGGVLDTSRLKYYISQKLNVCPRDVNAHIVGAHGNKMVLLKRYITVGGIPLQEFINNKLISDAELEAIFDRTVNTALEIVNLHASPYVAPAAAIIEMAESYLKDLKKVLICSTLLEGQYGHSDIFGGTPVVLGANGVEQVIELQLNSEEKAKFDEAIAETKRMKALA

COc1ccccc1N(C)CCNc1cc(C)nc(Nc2ccccc2)n1
active: growth inhibition [4] 96%
inactive: growth inhibition [1] 13% | inhibition [2] 10% | inhibition [3] -1% | outcome [5] | outcome [6] | outcome [7] | outcome [8]

COC(=O)Nc1cc(C(F)(F)F)ccc1N1CCCC(NS(=O)(=O)c2ccc(C(C)(C)C)cc2)C1 (stereo not given)
active: growth inhibition [1] 90% | growth inhibition [4] 97%
inactive: inhibition [2] -8% | inhibition [3] -5% | outcome [5] | outcome [6] | outcome [7] | outcome [8]

O=C(/C=C/c1ccc(Cl)c(Cl)c1)NCCCCCN1CCC(NC(=S)Nc2ccc(F)cc2F)CC1
active: growth inhibition [4] 100%
inactive: growth inhibition [1] 18% | inhibition [2] 20% | inhibition [3] 1% | outcome [5] | outcome [6] | outcome [7] | outcome [8]

COc1ccc2ccc(F)c(CC(=O)N3CCOC(CNCc4cccc(-c5ccsc5)n4)C3)c2n1 (stereo not given)
active: growth inhibition [4] 92%
inactive: growth inhibition [1] 1% | inhibition [2] 1% | inhibition [3] 3% | outcome [5] | outcome [6] | outcome [7] | outcome [8]

COc1ccc2nccc([C@@H](O)CN3CCC(NC(=O)C(c4cc5ccccc5s4)N4CCN(c5ccccc5OC)CC4)CC3)c2c1 (stereo not given in full)
inactive: inhibition [2] 21% | inhibition [3] -2% | outcome [5] | outcome [6] | outcome [7] | outcome [8]
active: growth inhibition [1] 88% | growth inhibition [4] 100%

CCCCN(CCCC)C(=NCCCCCCN=C(/N=C(/N)Nc1ccc(Cl)cc1)N(CCCC)CCCC)/N=C(/N)Nc1ccc(Cl)cc1
active: growth inhibition [1] 72% | growth inhibition [4] 81%
inactive: inhibition [2] -1% | inhibition [3] -5% | outcome [5] | outcome [6] | outcome [7] | outcome [8]

CC(C)NC[C@@H](O)[C@H](Cc1ccccc1)NC(=O)c1cc2c3c(c1)c(C(C)C)cn3CCS(=O)(=O)N2C
inactive: inhibition [2] 5% | inhibition [3] -3% | outcome [5] | outcome [6] | outcome [7] | outcome [8]
active: growth inhibition [1] 99% | growth inhibition [4] 98%

COC(=O)c1cccc(CNCc2ccc(-c3cccc(-c4nc5ccccc5[nH]4)c3)cc2)c1
inactive: growth inhibition [1] 46% | inhibition [2] 5% | inhibition [3] -3% | outcome [5] | outcome [6] | outcome [7] | outcome [8]
active: growth inhibition [4] 101%

O=C(NCC1CCC(CNCCc2ccccc2)CC1)Nc1ccc(Cl)c(Cl)c1 (stereo not given)
inactive: growth inhibition [1] -3% | inhibition [2] 24% | inhibition [3] -1% | outcome [5] | outcome [6] | outcome [7] | outcome [8]
active: growth inhibition [4] 96%

Cc1cc(N)nc2ccc(-c3ccc(CCN)cc3)cc12
inactive: growth inhibition [1] 48% | inhibition [2] 31% | inhibition [3] -4% | outcome [5] | outcome [6] | outcome [7] | outcome [8]
active: growth inhibition [4] 101%

CC1(C)N=C(N)N=C(N)N1OCc1cccc2c1ccc1ccccc12
inactive: inhibition [3] 4% | outcome [5] | outcome [6] | outcome [7] | outcome [8]
active: growth inhibition [1] 97% | inhibition [2] 63% | growth inhibition [4] 95%

CN1CCCC1CCNCc1ccc(-c2ccc(CNCCc3ccccc3)cn2)cc1 (stereo not given)
inactive: inhibition [2] 25% | inhibition [3] 2% | outcome [5] | outcome [6] | outcome [7] | outcome [8]
active: growth inhibition [1] 99% | growth inhibition [4] 101%

Cc1cc(-c2ccnc(Nc3cccc(C#N)c3)n2)cc(C)c1O
inactive: inhibition [3] 5% | outcome [5] | outcome [6] | outcome [7] | outcome [8]
active: growth inhibition [1] 54% | inhibition [2] 50% | growth inhibition [4] 88%

COc1ccc(NC(=O)[C@H](Cc2ccccc2)Nc2cc(C)nc(NCC3CCCCC3)n2)cc1
active: growth inhibition [1] 83% | growth inhibition [4] 100%
inactive: inhibition [2] 9% | inhibition [3] 1% | outcome [5] | outcome [6] | outcome [7] | outcome [8]

O=C(Nc1ccc(-c2cccc(-c3nc4ccc(F)cc4[nH]3)c2)cc1)c1ccncc1
active: inhibition [2] 58% | growth inhibition [4] 96%
inactive: growth inhibition [1] 18% | inhibition [3] -5% | outcome [5] | outcome [6] | outcome [7] | outcome [8]

O=C(NC1CCC(N2CCC(O)(c3ccc(F)cc3)CC2)CC1)c1cc2ccccc2[nH]1 (stereo not given)
active: growth inhibition [4] 94%
inactive: growth inhibition [1] 8% | inhibition [2] 9% | inhibition [3] -4% | outcome [5] | outcome [6] | outcome [7] | outcome [8]

O=S(=O)(/C=C/c1ccccc1)N(Cc1ccc(-c2ccc(CNCCc3ccccn3)cc2)cc1)CC1CCCCN1 (stereo not given)
active: growth inhibition [1] 97% | growth inhibition [4] 100%
inactive: inhibition [2] 46% | inhibition [3] -4% | outcome [5] | outcome [6] | outcome [7] | outcome [8]

Cc1[nH]c(C)c(-c2ccc(Oc3cccc(Cl)c3)cc2)c(=O)c1Cl
inactive: inhibition [2] 40% | inhibition [3] -3% | outcome [5] | outcome [6] | outcome [7] | outcome [8]
active: growth inhibition [1] 97% | growth inhibition [4] 99%

O=C(/C=C/c1ccc(Cl)c(Cl)c1)NCCCCN1CCCN(C(=O)Nc2cc(Cl)cc(Cl)c2)CC1
inactive: growth inhibition [1] 1% | inhibition [2] 21% | inhibition [3] 2% | outcome [5] | outcome [6] | outcome [7] | outcome [8]
active: growth inhibition [4] 97%

CCCCC(=O)Nc1ccc(Nc2nc(C)cc(N3CCCC3)n2)cc1
active: growth inhibition [1] 67% | growth inhibition [4] 101%
inactive: inhibition [2] 38% | inhibition [3] 4% | outcome [5] | outcome [6] | outcome [7] | outcome [8]

CN1CCN(c2cc3c(cc2Br)CCN3C(=O)Nc2ccc(-c3cnc4ccccc4c3)cc2)CC1
active: growth inhibition [1] 79% | inhibition [2] 100% | growth inhibition [4] 99%
inactive: inhibition [3] 3% | outcome [5] | outcome [6] | outcome [7] | outcome [8]

CN1CCC(c2c[nH]c3ccc(NC(=O)Nc4ccc(-c5ccncc5)c(Cl)c4Cl)cc23)CC1
inactive: growth inhibition [1] 19% | inhibition [2] 27% | inhibition [3] -1% | outcome [5] | outcome [6] | outcome [7] | outcome [8]
active: growth inhibition [4] 102%

Cc1[nH]c(CNCCCNc2cc(=O)c3ccccc3[nH]2)c(Br)c1Br
active: growth inhibition [4] 91%
inactive: growth inhibition [1] 47% | inhibition [2] -3% | inhibition [3] 4% | outcome [5] | outcome [6] | outcome [7] | outcome [8]

CCOC(=O)[C@H](Cc1cc([N+](=O)[O-])c(Oc2ccc(OC)c(Cc3ccc(OC)c(C(C)C)c3)c2)c([N+](=O)[O-])c1)NC(=O)C(F)(F)F
inactive: growth inhibition [1] -3% | inhibition [2] 5% | inhibition [3] -3% | outcome [5] | outcome [6] | outcome [7] | outcome [8]
active: growth inhibition [4] 94%

Cc1c[nH]c2ccc(/C=C/C(=O)NC3CCC(CCN4CCc5ccc(C#N)cc5CC4)CC3)cc12 (stereo not given)
inactive: inhibition [2] 9% | inhibition [3] 0% | outcome [5] | outcome [6] | outcome [7] | outcome [8]
active: growth inhibition [1] 91% | growth inhibition [4] 101%

FC(F)(F)c1ccc2nc(-c3ccc(-c4cccc(CNCCN5CCNCC5)c4)s3)[nH]c2c1
inactive: growth inhibition [1] 39% | inhibition [2] 22% | inhibition [3] 5% | outcome [5] | outcome [6] | outcome [7] | outcome [8]
active: growth inhibition [4] 91%

COc1ccc2nccc([C@@H](O)CN3CCC(NC(=O)c4nc(Cl)c(Cl)c(N)c4Cl)CC3)c2c1
inactive: growth inhibition [1] 17% | inhibition [2] 16% | inhibition [3] 2% | outcome [5] | outcome [6] | outcome [7] | outcome [8]
active: growth inhibition [4] 87%

COc1ccc(-c2ccccc2CNc2nc(NCCc3ccc(O)cc3)nc(N3CCNCC3)n2)cc1
inactive: growth inhibition [1] 3% | inhibition [2] 48% | inhibition [3] -3% | outcome [5] | outcome [6] | outcome [7] | outcome [8]
active: growth inhibition [4] 86%

CC1CN(Cc2ccccc2)CCN1c1ccc(NC(=O)c2ccc(F)cc2)cc1 (stereo not given)
active: growth inhibition [1] 89% | growth inhibition [4] 87%
inactive: inhibition [2] -6% | inhibition [3] -5% | outcome [5] | outcome [6] | outcome [7] | outcome [8]

CCN=C1NC2=C(CC(C(C)(C)C)CC2)C2(CCC(C(C)(C)C)CC2)S1 (stereo not given)
inactive: inhibition [2] 40% | inhibition [3] 4% | outcome [5] | outcome [6] | outcome [7] | outcome [8]
active: growth inhibition [1] 99% | growth inhibition [4] 99%

O=c1[nH]nc(-c2ccc(N3CCCC3)c([N+](=O)[O-])c2)c2ccccc12
inactive: growth inhibition [1] 39% | inhibition [2] 2% | inhibition [3] -6% | outcome [5] | outcome [6] | outcome [7] | outcome [8]
active: growth inhibition [4] 100%

COc1cccc(CN2CCCN(Cc3cccc(NC(=O)c4ccc(Cl)c(Cl)c4)c3)CC2)c1
active: growth inhibition [4] 89%
inactive: growth inhibition [1] 11% | inhibition [2] 26% | inhibition [3] 0% | outcome [5] | outcome [6] | outcome [7] | outcome [8]

CC(=O)c1cccc(NC(=O)C2c3ccccc3C(=O)N(CC(C)C)C2c2cccs2)c1 (stereo not given)
inactive: inhibition [2] 11% | inhibition [3] -2% | outcome [5] | outcome [6] | outcome [7] | outcome [8]
active: growth inhibition [1] 100% | growth inhibition [4] 100%

CCN1CCN(CCCNc2c3ccc(Cl)cc3nc3ccc(OC)cc23)CC1
inactive: inhibition [2] 34% | inhibition [3] -5% | outcome [5] | outcome [6] | outcome [7] | outcome [8]
active: growth inhibition [1] 100% | growth inhibition [4] 97%

O=[N+]([O-])c1ccc(N2CCCN(C(=S)Nc3ccc(F)cc3Br)CC2)nc1
active: growth inhibition [1] 99% | growth inhibition [4] 100%
inactive: inhibition [2] 4% | inhibition [3] -3% | outcome [5] | outcome [6] | outcome [7] | outcome [8]

CN(CCCNCc1ccc2ccccc2c1)CCCNCc1ccc2ccccc2c1
active: growth inhibition [1] 79% | inhibition [2] 100% | growth inhibition [4] 100%
inactive: inhibition [3] 1% | outcome [5] | outcome [6] | outcome [7] | outcome [8]

COc1ccc(C(=O)Nc2ccc(-c3nc4ccc(C)cc4[nH]3)cc2)cc1OC
active: inhibition [2] 70% | growth inhibition [4] 100%
inactive: growth inhibition [1] 38% | inhibition [3] 0% | outcome [5] | outcome [6] | outcome [7] | outcome [8]

COc1ccc([N+](=O)[O-])cc1N(Cc1ccccc1-c1ccccc1)S(=O)(=O)c1ccc(C(F)(F)F)cc1
inactive: inhibition [2] 3% | inhibition [3] -2% | outcome [5] | outcome [6] | outcome [7] | outcome [8]
active: growth inhibition [1] 66% | growth inhibition [4] 96%

NC(N)=NN=C1C=Cc2cccc3cccc1c23
inactive: growth inhibition [1] 49% | inhibition [2] 9% | inhibition [3] 1% | outcome [5] | outcome [6] | outcome [7] | outcome [8]
active: growth inhibition [4] 100%

Cc1cccc2[nH]c(-c3ccc(-c4cccc(NC(=O)c5cccc(C(N)=O)c5)c4)cc3)nc12
active: growth inhibition [1] 87% | growth inhibition [4] 84%
inactive: inhibition [2] 14% | inhibition [3] -1% | outcome [5] | outcome [6] | outcome [7] | outcome [8]
